G9a inh – blocks human histone lysine methyltransferase G9a; Q96KQ7; G9a H3K9 monomethylation, AlphaScreen, 2 h; Potency, µM (titrated, usually from 102 µM), inactives show top-dose activity, negative = inhibition, usual class: inhibitors; 350,000 compounds, 8.8% hits; further: potency means the concentration at half of the fitted maximal effect; nearly all actives have a fitted effect of over 75% in size
Target sequence (Q96KQ7 913-1193 limits assumed): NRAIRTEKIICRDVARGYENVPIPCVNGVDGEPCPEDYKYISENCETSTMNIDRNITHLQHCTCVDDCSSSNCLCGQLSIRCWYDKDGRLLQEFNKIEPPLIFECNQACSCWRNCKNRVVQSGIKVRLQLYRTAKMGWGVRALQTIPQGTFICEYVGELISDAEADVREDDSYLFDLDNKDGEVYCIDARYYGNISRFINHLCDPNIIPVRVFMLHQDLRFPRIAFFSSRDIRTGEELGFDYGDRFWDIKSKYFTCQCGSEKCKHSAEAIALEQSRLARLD
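Enzyme 20 nM + cpd, 15 min RT; add b-H3K9 pep 500 nM / SAM 20 uM; 2 h RT; anti-H3K9me1 Ab 0.5 ug/mL + SA donor / anti-rabbit acceptor beads 20 ug/mL each, 10 min; AlphaScreen read.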
Tau fluor cs – counter-screen for tau fibril formation inhibitors. 280,000 compounds, 0.93% hits. Potency, µM (highest dose often 57.7 µM), for the others: at the highest dose activity change, negative = decrease. tau K18 P301L Alexa594 fluorescence, heparin fibrillization. AID 1463; further: potency means the concentration at half of the fitted maximal effect; nearly all actives have a fitted effect of over 55% in size
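Human K18 P301L tau (15 uM unlabeled plus 0.24 uM Alexa 594-labeled, final) in 100 mM sodium acetate pH 7 was mixed with compound and 20 uM heparin and incubated 6 hr at 37 C.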
Tau ThT inhib – blocks human tau fibril formation measured by thioflavin T. 270,000 compounds, 2.1% hits. Potency, µM (doses to about 57.4 µM), for the others: top-dose activity, negative = inhibition, usual class: inhibitors. recombinant tau K18 P301L (four-repeat tau fragment), heparin-induced fibrillization, ThT fluorescence. AID 1460. P10636; further: potency means the concentration at half of the fitted maximal effect; nearly all actives have a fitted effect of over 55% in size
Target sequence (P10636 561-689 P618L limits assumed): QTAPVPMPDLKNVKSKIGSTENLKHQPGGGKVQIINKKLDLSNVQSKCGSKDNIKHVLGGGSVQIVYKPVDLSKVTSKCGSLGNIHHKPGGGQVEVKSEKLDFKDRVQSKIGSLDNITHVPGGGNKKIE
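Tau K18 P301L fragment (15 uM unlabeled plus 0.24 uM Alexa 594-labeled) in 100 mM sodium acetate pH 7 with compound, fibrillization induced by 20 uM heparin for 6 hr at 37 C. Thioflavin T (30 uM) added, fluorescence read after 1 hr (ex 450, em 510 nm).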
FBPA coupling cs – counter-screen for Giardia aldolase inhibitors: coupling enzyme system | activity change, negative = inhibition, % at 58.2 µM, hits read low | 290,000 compounds, 0.67% hits | coupling enzyme system counterscreen, AmpLite Red fluorescence; in the data active means activity change below about -30%
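Counterscreen lacking aldolase: glyceraldehyde-3-phosphate coupling-enzyme reagent preincubated 10 min at RT with compound (at 57.5 uM final), then substrate/coupling system with AmpLite Red added; fluorescence read at 525/598 nm after 20 min RT.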
Sfp PPTase inh – blocks B. subtilis Sfp PPTase activity. 310,000 compounds, 3.5% hits. Biochemical Sfp PPTase activity, qHTS. Q9F4F7. Potency, µM, for inactives: largest response in the series, negative = inhibition, most hits filed as inhibitors;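 further: the enzyme is Sfp with the accession as filed and its product quenches rhodamine fluorescence; potency means the concentration at half of the fitted maximal effect; 0% = enzyme reaction without inhibitor and -100% = no enzyme wells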
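Fluorescence-quenching assay: 15 nM Sfp-PPTase preincubated 15 min at room temperature with compound, then 5 uM rhodamine-CoA and 12.5 uM BHQ-2-labelled YbbR peptide added. Fluorescence (ex 525/em 598 nm) read at start and after 30 min; difference gives rate.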
Tau fibril FP – inhibitors of human tau fibril formation; Potency, µM (titrated, usually from 57.7 µM), inactives show top-dose activity, negative = inhibition, most hits filed as inhibitors; 280,000 compounds, 0.39% hits; P10636; K18 P301L tau heparin fibrillization, Alexa594 FP, 6 h; further: potency means the concentration at half of the fitted maximal effect; nearly all actives have a fitted effect of over 55% in size
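Recombinant K18 P301L […], labeled with Alexa 594 at 0.24 uM over 15 uM unlabeled; heparin inducer 20 uM final; 37 C, 6 hr; FP endpoint.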
Active calls of the source: *; ? = inconclusive; . = no result given; ! = not confirmed by another sample; [ ] = another dose, or the depositor's remark. Sampled rows, rich in hits. Any-hit rate of the full collection: about 11%. Unless noted, the call rests on the fitted dose curve; in most records, active means well fitted curve in the direction sought with a large enough effect; inconclusive means small, poorly fitted or top-dose-only effect, or another doubt; inactive means no such curve, though single readings can be large; an effect the other way counts as inactive or inconclusive. Unless noted, on the % scale 0 is the no-effect control and ±100 the full control effect.

SMILES	G9a inh	Tau fluor cs	Tau ThT inhib	FBPA coupling cs	Sfp PPTase inh	Tau fibril FP
Cc1ccc(NC(=S)N(N)CCO)cc1	45µM*	-9%	-13%	5	?	-1%
COc1ccccc1CNc1cc(-c2ccccc2)ccc1OC	?	-29%	-11%	2	-5%	?
CCOc1ccc(NC(=O)N(Cc2c[nH]c3ccccc23)C2CCCCC2)cc1	8%[59 µM]	-14%	-5%	.	.	-5%
CCCN1CCC(NC(=O)Nc2ccc(Br)cc2)CC1	35µM*	-8%	3%	0	14%	-4%
Cn1c(-c2ccc(Cl)cc2)cnc1N	24%[12.7 µM]	-17%	-28%	0	5%	-6%
O=C(CSc1cn(CCNC(=O)c2c(F)cccc2F)c2ccccc12)Nc1ccc2c(c1)OCCO2	3%[59 µM]	?	-9%	.	.	?
Cc1sc(NC(=O)C2CSC3(C)CCC(=O)N23)nc1-c1ccccc1 (stereo not drawn)	50µM*	.	.	.	.	.
CCc1cccc(C)c1NC(=O)Nc1csc2c1CCCC2	4%[59 µM]	0%	2%	.	.	3%
CCc1ccc(-n2c(Cc3ccccc3)nnc2SCc2nc(-c3cccs3)no2)cc1	-33%[59 µM]	-22%	?	.	.	8%
COC(=O)C1(C(C[N+](=O)[O-])c2ccc(C)cc2)C(=O)NCC1c1ccco1 (stereo not drawn)	5%	-13%	-9%	-1	5%	1%
COCCNC(=O)c1ccc2c(=O)n(CCOC)c(SCC(=O)c3c[nH]c4ccccc34)nc2c1	6%[59 µM]	-23%	-2%	.	.	-2%
CN(C)C(=O)c1ccc(-c2nccc(NCc3cccnc3)n2)cc1	.	-13%	-9%	7	12%	0%
COC(=O)/C(=N\Nc1ccccc1)Sc1nnc(-c2ccc(OC)cc2)n1C	5µM*	14%	-1%	11	-14%	3%
O=C1[C@H]2[C@@H](C(=O)N1c1cc(Cl)cc(Cl)c1)[C@]1(C(=O)Nc3ccccc31)N1CCC[C@@H]21	?	?	?	0	16%	-1%
CCOc1cc(C2C(C#N)=C(N)SC(N)=C2C#N)ccc1OCCN1CCOCC1	2.5µM*	-29%	25µM*	-25	-87%	?
COc1ccc(N=Nc2[nH]c3ccc(C)cc3c2O)cc1	11µM*	?	?	-5	-16%	2%
COc1cccc2sc(NNC(=O)COc3ccccc3)nc12	?	-3%	-9%	-1	?	0%
CCCC(c1nnnn1Cc1ccco1)N1CCN(C2CCCC2)CC1 (stereo not drawn)	50µM*	5%	-1%	1	5%	4%
CCC(=O)N1CCc2cc(Br)cc(S(=O)(=O)N3CCN(c4ccccc4OC)CC3)c21	11%[59 µM]	-19%	1%	.	.	1%
CCOC(=O)C(C)On1c(-c2ccccc2)nc2ccc([N+](=O)[O-])cc21 (stereo not drawn)	-5%[12.7 µM]	-30%	?	-15	-19%	-5%
O=C(Nc1ccc(Cl)cc1)C1C2CCCCC21 (stereo not drawn)	.	.	.	-1	5%	.
O=C(N/N=C\c1ccco1)c1cncc(Br)c1	43%[59 µM]	-5%	2%	5	1%	-1%
O=C(Nc1cccnc1)c1ccccc1O	6%[59 µM]	-10%	-5%	1	16%	0%
COCCN1C(=O)C(=O)/C(=C(/O)c2ccc(C)cc2)C1c1ccccn1 (stereo not drawn)	50µM*	-4%	-8%	9	2%	3%
Cc1ccc(C(=O)C2=C(O)C(=O)N(Cc3cccnc3)C2c2ccc(Cl)cc2)o1 (stereo not drawn)	50µM*	.	.	5	-11%	.
SMILES	G9a inh	Tau fluor cs	Tau ThT inhib	FBPA coupling cs	Sfp PPTase inh	Tau fibril FP
COc1ccc(C(=O)Sc2nncc3ccccc23)cc1	22µM*	-6%	-17%	0	50µM*	7%
CCOc1ccc2nc(NS(C)(=O)=O)sc2c1	7.1µM*	-12%	?	1	-26%	-9%
CO[C@H]1COC(=O)C/C=C\[C@H](C)[C@@H](OC)COC(=O)C/C=C\[C@@H]1C	.	-28%[11.6 µM]	?	2	13%	?
CC(C)(C)c1ccc(CN(Cc2ccco2)c2cnc(S(C)(=O)=O)nc2C(=O)Nc2ccc(F)cc2)cc1	2%[59 µM]	-9%	1%	.	.	-13%
COc1cc(Br)c(CN2C(=O)NC3(CCCCCC3)C2=O)cc1OC	45µM*	.	.	10	9%	.
O=C(Cc1cccs1)NC(Cc1c[nH]c2ccccc12)C(=O)O (stereo not drawn)	56µM*	.	.	4	6%	.
Cn1cccc2[nH]c(=O)nc1-2	?	0%	2%	2	7%	-4%
Cc1c(NC(=O)c2ccco2)cccc1-c1nc2cccnc2s1	14µM*	0%	-10%	2	?	-3%
COc1cccc(OC)c1Cn1nnc2c(=O)[nH]c(C3CCN(C(=O)c4ccccc4)CC3)nc21	-34%[59 µM]	-29%	?	.	.	-9%
Cc1ccc(Nc2nc(CSc3nnc(-c4ccccc4C)n3C)cs2)cc1	32µM*	?	?	-1	?	7%
CSc1ccc(CN(C)C(=O)c2cccc(S(=O)(=O)N3CCN(Cc4ccccc4)CC3)c2)cc1	5%[0.501 µM]	.	.	.	.	.
CSc1cccc(NC(=O)C2CCN(c3ncnc4c3nc3n4CCCCC3)CC2)c1	-7%[59 µM]	-23%	-8%	.	.	1%
Cc1ccc(-c2nc3cnccn3c2Nc2ccc3c(c2)OCO3)o1	32µM*	-27%	-18%	6	35µM*	4%
O=C(O)CCc1ccc(-c2cccs2)n1Cc1ccco1	?	-4%	?	11	25µM*	-1%
CCOC(=O)c1c(-c2ccccc2)csc1NC(=O)c1ccc(S(=O)(=O)N2CCOCC2)cc1	-5%[59 µM]	-12%	-10%	4	11%	-12%
Cc1cc(=O)[nH]c(N=N/C(=N/Nc2ccc(O)cc2)c2ccccc2)n1	0.56µM*	1%	-2%	0	10%	10%
CN(C)C(CNC(=O)c1ccc(-c2ccccc2)cc1)c1ccccc1 (stereo not drawn)	-11%	.	.	1	2%	.
Cc1ccc(C(=O)Nc2ccc3nc(N4CCCCC4)cc(C)c3c2)cc1F	24%[59 µM]	4%	11%	.	.	1%
Fc1ccc(COc2ccccc2C(=S)N2CCCC2)cc1	1.8µM*	-11%	?	0	?	-4%
CCOc1cc(/C=C2\C(=O)N(Cc3ccco3)C(C)=C2C(=O)OC)ccc1O	8.9µM*	?	28µM*	-14	20µM*	?
Cc1csc(NC(=O)CSc2nnc(Cn3c(=O)sc4ccccc43)n2-c2ccccc2)n1	?	-14%	-14%	1	79µM*	-3%

Screening results deposited in PubChem BioAssay by National Center for Advancing Translational Sciences (NCATS).
